Consider 13 compounds from PubChem BioAssay (NCI).

SMILES strings stand for the structures. Compounds without any hit were thinned out: in the full panel of roughly 83,000, 20% have a hit.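 Single-concentration screen, 48 h exposure, 96-well plates. Endpoint: percent growth. Below 10 = active.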 Values without a mark were called inactive. Calls of active or inactive are those of the source.

Some test systems named below: NCI-H23 lung; NCI-H226 lung; NCI-H322M lung; HOP-62 NSCLC; NCI-H460 lung; HOP-92 NSCLC; NCI-H522 lung; A549/ATCC NSCLC; 786-0 renal; COLO 205 colon.
Common to all, as to assay: NCI-60 one-dose screen, 48 h (100 = growth as untreated, 0 = no growth, -100 = all killed)
Common to all, as to conditions: 10 µM unless noted

In the case of `CC(=O)Nc1ccc(S(=O)(=O)N2C(=O)CCC2C(=O)Nc2ccc(Br)cc2)cc1` (stereo not given), the growth in the assay on NCI-H23 lung was 21.9%; in the assay on NCI-H226 lung, 50.2%; with NCI-H322M lung, 31.8%; with HOP-62 NSCLC, 45.6%; with NCI-H460 lung it was 21.2%; in the assay with HOP-92 NSCLC, 11.8%. Moreover, the growth with NCI-H522 lung is -7.58% (active); in the assay on A549/ATCC NSCLC, 22.3%; with 786-0 renal it was 57.8%; in the assay with COLO 205 colon, 6.33% (active).
Turning to `COc1ccc(S(=O)(=O)N2CCN(c3cc4c(cc3F)c(=O)c(C(=O)O)cn4C3CC3)CC2)c(OC)c1`, the growth was 97% in the assay on NCI-H23 lung; 89% in the assay on NCI-H226 lung; 91.6% in the assay with NCI-H322M lung; 86.6% in the assay on HOP-62 NSCLC; 99% with NCI-H460 lung; 90.2% in the assay on HOP-92 NSCLC. For the same compound, the growth in the assay on NCI-H522 lung was 91.4%; with A549/ATCC NSCLC, 93.6%; with 786-0 renal, 91.5%; in the assay on COLO 205 colon it was 105%.
Take `COC1=CC(c2ccc[nH]2)=N/C1=C\c1[nH]c(C)c(CCCn2cc(CCCCCCCCC[C@@H]3Cc4cc(O)ccc4C4CC[C@]5(C)[C@@H](O)CC[C@H]5C43)nn2)c1C` (stereo not given in full): the growth with NCI-H23 lung was 49.9%; in the assay on NCI-H226 lung, 68.2%; in the assay with NCI-H322M lung, 44.6%; in the assay on HOP-62 NSCLC, 60.3%; in the assay on NCI-H460 lung, 37.3%; in the assay on HOP-92 NSCLC it was 25.8%. Besides, the growth was 24.5% in the assay on NCI-H522 lung, 48.3% in the assay on A549/ATCC NSCLC, 63.9% in the assay on 786-0 renal and 35.8% with COLO 205 colon.
Turning to `Cc1oc2ncnc(Nc3ccccc3)c2c1C(=O)NCCO`, the growth is 92% with NCI-H23 lung; 106% with NCI-H226 lung; 108% in the assay on NCI-H322M lung; 99% with HOP-62 NSCLC; 98.6% with NCI-H460 lung; 88.6% in the assay with HOP-92 NSCLC. Moreover, the growth is 96.6% with NCI-H522 lung, 98.1% in the assay on A549/ATCC NSCLC, 98.7% with 786-0 renal and 100% in the assay with COLO 205 colon.
With `CCCCCCCCCN1C(=O)/C(=c2\sc3n(c2=O)C2C(NN=3)N(CC)C(=O)N2CC)c2ccccc21` (stereo not given), the growth in the assay on NCI-H23 lung was 10.1%; in the assay with NCI-H226 lung it was 89.6%; with NCI-H322M lung, 77%; in the assay on HOP-62 NSCLC, 45.1%; in the assay on NCI-H460 lung, 46.1%; in the assay on HOP-92 NSCLC, 44.5%. Moreover, the growth with NCI-H522 lung is 26.8%; in the assay with A549/ATCC NSCLC, 56%; in the assay on 786-0 renal it was 78.4%; in the assay with COLO 205 colon it was 93.3%.
Turning to `Cc1cc(N/C=c2\sc3ncnn3c2=O)no1`, the growth in the assay with NCI-H23 lung was 91.6%; in the assay with NCI-H226 lung it was 108%; in the assay with NCI-H322M lung it was 81.5%; with HOP-62 NSCLC it was 103%; in the assay with NCI-H460 lung it was 105%; in the assay with HOP-92 NSCLC, 92.2%. For the same compound, the growth with NCI-H522 lung was 90.8%; in the assay with A549/ATCC NSCLC, 107%; with 786-0 renal, 100%; in the assay on COLO 205 colon, 112%.
For `COc1ccc(-n2cnc3c(sc4ncc(Cl)cc43)c2=O)cc1`, the growth with NCI-H23 lung was 93.4%; with NCI-H226 lung it was 97.8%; in the assay with NCI-H322M lung it was 45.7%; in the assay with HOP-62 NSCLC it was 96.9%; in the assay with NCI-H460 lung it was 49.1%; in the assay on HOP-92 NSCLC, 42.9%. Also, the growth was 93.3% in the assay on NCI-H522 lung, 67% with A549/ATCC NSCLC, 76.8% with 786-0 renal and 113% in the assay with COLO 205 colon.
For the compound `Cc1cc2c(c(=O)o1)C(c1ccc(OC(=O)N3CCOCC3)cc1)C(C#N)=C(N)O2` (stereo not given), the growth with NCI-H23 lung is 97.4%; with NCI-H226 lung, 104%; in the assay with NCI-H322M lung it was 93.1%; in the assay on HOP-62 NSCLC, 89.6%; with NCI-H460 lung, 107%; with HOP-92 NSCLC it was 113%. Also, the growth with NCI-H522 lung is 98.9%; in the assay with A549/ATCC NSCLC, 100%; in the assay with 786-0 renal, 99.2%; with COLO 205 colon it was 118%.
As to `COc1ccc(C(=O)N2CCN(C(=O)c3cc(OC)c(OC)c(OC)c3)CC2)cc1OCCCCOc1cc2c(cc1OC)C(=O)N1CCC[C@H]1C=N2`, the growth with NCI-H23 lung is 82.2%; with NCI-H226 lung, 105%; with NCI-H322M lung, 141%; in the assay on HOP-62 NSCLC, 105%; with NCI-H460 lung, 121%; with HOP-92 NSCLC it was 70.9%. Also, the growth with NCI-H522 lung is 102%; in the assay with A549/ATCC NSCLC it was 76.8%; with 786-0 renal, 108%; with COLO 205 colon it was 107%.
`CC(C)C[C@H](NC(=O)[C@@H](Cc1ccccc1)n1ccc(Nc2ccccc2)cc1=O)B(O)O`: the growth is 6.41% (active) in the assay with NCI-H23 lung; -72% (active) with NCI-H226 lung; 43.5% in the assay on NCI-H322M lung; -21.6% (active) in the assay on HOP-62 NSCLC; 8.89% (active) in the assay on NCI-H460 lung; -31.4% (active) in the assay with HOP-92 NSCLC. For the same compound, the growth is -53.7% (active) with NCI-H522 lung, 17% in the assay with A549/ATCC NSCLC, 17.2% in the assay on 786-0 renal and 13.8% with COLO 205 colon.
Turning to `COc1cc(-c2cc(/C=C3\CCCCC3=O)[nH]n2)cc(OC)c1OC`, the growth in the assay with NCI-H23 lung is 95.5%; with NCI-H226 lung, 94.6%; in the assay on NCI-H322M lung it was 95.3%; in the assay on HOP-62 NSCLC it was 99.3%; in the assay on NCI-H460 lung, 104%; with HOP-92 NSCLC, 86.4%. Also, the growth was 76.9% with NCI-H522 lung, 95.1% with A549/ATCC NSCLC, 98.1% in the assay with 786-0 renal and 108% in the assay on COLO 205 colon.
`COc1ccc(Cn2cc(COc3cc(/C=C/C(=O)c4cc(OC)c(OC)c(OC)c4)ccc3OC)nn2)cc1`: the growth in the assay on NCI-H23 lung was 107%; in the assay with NCI-H226 lung, 89.4%; in the assay with NCI-H322M lung, 52.4%; with HOP-62 NSCLC, 19.2%; with NCI-H460 lung, 96.4%; in the assay on HOP-92 NSCLC, 45%. Further, the growth in the assay with NCI-H522 lung was 41.6%; in the assay on A549/ATCC NSCLC, 60.1%; with 786-0 renal it was 81%; with COLO 205 colon, 81.9%.
As for `Clc1ccc2c(c1)NC1(CCSc3ccccc31)n1nccc1-2` (stereo not given), the growth in the assay with NCI-H23 lung was 98.5%; with NCI-H226 lung it was 92.5%; in the assay with NCI-H322M lung, 95.1%; with HOP-62 NSCLC, 112%; in the assay with NCI-H460 lung it was 103%; in the assay with HOP-92 NSCLC it was 91.6%. In addition, the growth in the assay on NCI-H522 lung was 89.7%; in the assay on A549/ATCC NSCLC it was 90%; with 786-0 renal, 96.9%; in the assay with COLO 205 colon, 114%.
